Laboratory results as given in PubChem BioAssay (NCATS).
Results filed as inconclusive are left out. Activity calls are given as the source filed them. Unless noted, the call rests on the fitted dose curve; in most records, active means well fitted curve in the direction sought with a large enough effect; inconclusive means small, poorly fitted or top-dose-only effect, or another doubt; inactive means no such curve, though single readings can be large; an effect the other way counts as inactive or inconclusive.

Assays:
[1] = target: Ferritin light chain (Equus caballus) (UniProt P02791); test: qHTS Validation Assay for Identification of Novel General Anesthetics (AID 2323); further: series mostly up to about 77 µM
Procedure, shortened: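 10 uM horse-spleen apoferritin + 1-AMA (50% saturated, PBS); cpd pin-transferred, 10 min RT. Ex 380/Em 535 nm endpoint. Activity normalized between free 1-AMA and 1-AMA/apoferritin; 4-parameter Hill fit of concentration-response.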

[2] = target: ATP-dependent DNA helicase Q1 (Homo sapiens) (UniProt P46063); test: qHTS Validation Assay for Inhibitors of RecQ-Like Dna Helicase 1 (RECQ1) (AID 2353)
Procedure, shortened: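 RECQ1T1 50 nM; forked duplex (20 bp + 30-nt ss tails) 200 nM, ATP 2 mM final; pH 8.0, 2 mM MgCl2, 2.5 ug/ml poly(dI-dC); 15 min compound preincubation; discontinuous kinetic read over 2 h at RT.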

[3] = Cytometric Cell-Based qHTS for Inhibitors of the mTORC1 Signaling Pathway in MEF (Tsc2-/-, p53-/-) Cells (AID 2660);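 further: Tsc2 and p53 null MEFs carrying empty vector with compound for 24 h; percent of cells above a phospho-rpS6 to PI ratio cutoff in each well; series mostly up to about 38 µM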
Procedure, shortened: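 Readout: Alexa-488 phospho-rpS6 (Ser235/236) intensity divided by PI intensity, thresholded against 7.5 nM rapamycin wells and reported as % positive cells. PI cell count served as the viability measure. Compound exposure was 24 hrs at 37 degree Celsius.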

[4] = High Content Imaging Cell-Based qHTS for Inhibitors of the mTORC1 Signaling Pathway in MEF (Tsc2-/-, p53-/-) Cells (AID 2666);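 further: percent of cells scored positive for phospho-rpS6 Ser235/236 immunostaining by imaging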
Procedure, shortened: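 Tsc2-/-, p53-/- MEFs (empty-vector stable) grown in DMEM + 10% FBS were exposed to compounds for 24 hrs at 37 degree Celsius, fixed, and stained with Alexa-488 anti-phospho-rpS6 Ser235/236 plus Hoechst. Imaging gave the percentage of positive cells per well.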

[5] = High Content Imaging Cell-Based qHTS for Inhibitors of the mTORC1 Signaling Pathway in MEF Cells (AID 2667);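 further: Tsc2-/- p53-/- MEFs stably re-expressing wild-type Tsc2 exposed 24 h; series mostly up to about 38 µM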
Procedure, shortened: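 Tsc2-/-, p53-/- MEFs stably re-expressing WT Tsc2, grown in DMEM + 10% FBS, were treated with compounds for 24 hrs at 37 degree Celsius, fixed, and stained with Alexa-488 phospho-rpS6 Ser235/236 antibody plus Hoechst; results given as % positive cells.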

[6] = Cytometry Cell-Based qHTS for Inhibitors of the mTORC1 Signaling Pathway in MEF cells (AID 2668);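 further: Tsc2-/- p53-/- mouse embryonic fibroblasts stably re-expressing wild-type Tsc2; percent cells positive for phospho-rpS6 Ser235/236 relative to propidium iodide stain; series mostly up to about 38 µM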
Procedure, shortened: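 Read-out: phospho-rpS6 Ser235/236 immunofluorescence normalized to propidium iodide intensity, scored as % active cells against a rapamycin (7.5 nM) threshold. Cells: Tsc2-/-, p53-/- MEFs stably expressing WT Tsc2, compound-treated 24 hrs at 37 degree Celsius.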

[7] = Validation screen for inhibitors of Lassa infection (AID 463096; calls by dose curve)
[8] = Validation screen for small molecules that induce DNA re-replication in MCF 10A normal breast cells (AID 463097); further: nearly all actives have a fitted effect of over 60% in size
Procedure, shortened: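 250 MCF 10A cells/well; compound pin-transferred; 48 hr, 37 C, 5% CO2; Hoechst 40 min; imaged 405/500-530 nm. Hits = more high-intensity nuclei.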

[9] = target: Ubiquitin carboxyl-terminal hydrolase 2 (Homo sapiens) (UniProt O75604); test: qHTS Validation Assay for Inhibitors of Ubiquitin-specific Protease USP2a Using CHOP2 as the Reporter (AID 463106)
Procedure, shortened: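 Readout was coupled fluorescence (Ex 485/Em 531 nm), read 60 min after adding 25 nM final Ub-CHOP2 and 25 nM reporter substrate. Beforehand, 10 nM final USP2 core had 30 min at RT with compound in pH 8.0 buffer. Curves were fitted after normalization to NEM and flagged for artifacts using time-zero reads.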

[10] = target: DNA polymerase III PolC-type (Bacillus subtilis (strain 168)) (UniProt P13267); test: qHTS Validation Assay for the Inhibitors of DNA Replication in Gram-Positive Bacteria (AID 485295);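 further: reconstituted holoenzyme with PolC plus beta clamp SSB and primase; PicoGreen fluorescence of double-stranded DNA made on primed circular M13 template; series mostly up to about 57 µM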
Procedure, shortened: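 PicoGreen fluorescence (ex 480–485/em 535–540 nm) reports dsDNA synthesized on ssM13Gori template with dNTPs/NTPs. Enzyme: holoenzyme rebuilt from purified PolC, beta subunit, SSB and primase. Compound preincubated before substrate addition; RT throughout.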

[11] = target: Beta-2 adrenergic receptor (Homo sapiens) (UniProt P07550); test: qHTS validation assay of beta-arrestin-biased ligands of beta2-adrenergic receptor (AID 485366)
Procedure, shortened: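 Agonist activity is measured as luciferase luminescence downstream of beta-arrestin recruitment to recombinant beta2-AR in Tango cells. Exposure lasts 18 hr at 37 degrees C, and curves are categorized by r2, response size and activity.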

[12] = target: ATP-dependent 6-phosphofructokinase (Trypanosoma brucei brucei) (UniProt O15648); test: qHTS Validation Assay to Find Inhibitors of T. brucei phosphofructokinase (AID 485368)
Procedure, shortened: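 Inhibition derived from concentration-response curves of luminescence, ranked by r2, response size and curve class; the underlying reaction used 1.25 nM PFK, 0.1 mM ATP and 0.5 mM F6P, 45 min, room temperature.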

[13] = Quantitative high throughput screen for delayed death inhibitors of the malarial parasite plastid, 48 hour incubation (AID 488752); further: nearly all actives have a fitted effect of over 65% in size; further: potency means the concentration at half of the fitted maximal effect
Procedure, shortened: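 First, compound was pinned into RPMI 1640 medium containing 0.5% Albumax. Next, reporter-parasite-infected erythrocytes were added to 2% hematocrit and 0.1% parasitemia. After 48 h at 37 C under 5% CO2, luciferase detection reagent was added and luminescence read.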

[14] = Quantitative high throughput screen for delayed death inhibitors of the malarial parasite plastid, 96 hour incubation (AID 488745); further: nearly all actives have a fitted effect of over 70% in size; further: potency means the concentration at half of the fitted maximal effect
Procedure, shortened: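 Readout is firefly luciferase luminescence from an integrated reporter in P. falciparum; lower signal marks inhibited growth. Cultures at 2% hematocrit and 0.1% parasitemia were treated with compound across two generations (96 h, 37 C, 5% CO2).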

[15] = target: Tumor susceptibility gene 101 protein (Homo sapiens) (UniProt Q99816); test: qHTS Validation Assay for Iinhibitors of HIV-1 Budding by Blocking the Interaction of PTAP/TSG101 (AID 485342; calls by dose curve)
Procedure, shortened: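 FP read-out: FITC-PTAP peptide, 50 nM final, binding Tsg101 binding domain, 10 uM final; 20 min r.t.; 10 mM HEPES pH 7.5, 0.15 M NaCl, 0.01% Tween 20, 3 mM EDTA, 0.1 mM TCEP.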

[16] = qHTS Validation Assay to Find Inhibitors of Chronic Active B-Cell Receptor Signaling (AID 485345; active means well fitted curve in the direction sought with a large enough effect in the main read-out, with a control signal flat, not every such curve was filed as active)
Procedure, shortened: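 Read-out: ratio of filter-corrected green (IkappaBalpha fusion) to red (native) luciferase signal in doxycycline-induced TMD8 cells after 4 h at 37C. Titration spanned 46 uM–3 nM; Data were normalised to basal cells and 10 uM MG-132 wells.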

[17] = target: RecQ-like DNA helicase BLM (Homo sapiens) (UniProt P54132); test: qHTS Validation Assay for Inhibitors of Bloom's syndrome helicase (BLM) (AID 2364)
Procedure, shortened: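 Forked 20-bp duplex substrate (200 nM, TAMRA/BHQ-2) plus 2 mM ATP added after 15 min compound preincubation with 50 nM enzyme, pH 8.0, poly(dI-dC) 2.5 ug/ml. Strand separation followed by fluorescence (525/598 nm) over 2 h, normalized to enzyme-free and DMSO controls.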

Measured: Potency

ATP-dependent 6-phosphofructokinase (Trypanosoma brucei brucei), sequence (O15648 whole entry, looked up): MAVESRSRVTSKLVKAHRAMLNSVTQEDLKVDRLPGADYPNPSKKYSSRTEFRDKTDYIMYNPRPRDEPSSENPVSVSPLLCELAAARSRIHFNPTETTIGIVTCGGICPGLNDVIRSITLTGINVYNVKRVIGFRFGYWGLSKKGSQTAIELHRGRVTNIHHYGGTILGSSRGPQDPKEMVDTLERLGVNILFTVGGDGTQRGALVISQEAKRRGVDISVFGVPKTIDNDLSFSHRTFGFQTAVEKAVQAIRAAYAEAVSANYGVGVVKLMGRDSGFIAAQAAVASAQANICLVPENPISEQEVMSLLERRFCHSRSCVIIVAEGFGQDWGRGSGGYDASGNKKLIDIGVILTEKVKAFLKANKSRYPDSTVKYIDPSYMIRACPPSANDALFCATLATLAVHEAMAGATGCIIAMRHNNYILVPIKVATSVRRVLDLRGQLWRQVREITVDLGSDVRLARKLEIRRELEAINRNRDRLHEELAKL
Ubiquitin carboxyl-terminal hydrolase 2 (Homo sapiens), sequence (O75604 whole entry, looked up): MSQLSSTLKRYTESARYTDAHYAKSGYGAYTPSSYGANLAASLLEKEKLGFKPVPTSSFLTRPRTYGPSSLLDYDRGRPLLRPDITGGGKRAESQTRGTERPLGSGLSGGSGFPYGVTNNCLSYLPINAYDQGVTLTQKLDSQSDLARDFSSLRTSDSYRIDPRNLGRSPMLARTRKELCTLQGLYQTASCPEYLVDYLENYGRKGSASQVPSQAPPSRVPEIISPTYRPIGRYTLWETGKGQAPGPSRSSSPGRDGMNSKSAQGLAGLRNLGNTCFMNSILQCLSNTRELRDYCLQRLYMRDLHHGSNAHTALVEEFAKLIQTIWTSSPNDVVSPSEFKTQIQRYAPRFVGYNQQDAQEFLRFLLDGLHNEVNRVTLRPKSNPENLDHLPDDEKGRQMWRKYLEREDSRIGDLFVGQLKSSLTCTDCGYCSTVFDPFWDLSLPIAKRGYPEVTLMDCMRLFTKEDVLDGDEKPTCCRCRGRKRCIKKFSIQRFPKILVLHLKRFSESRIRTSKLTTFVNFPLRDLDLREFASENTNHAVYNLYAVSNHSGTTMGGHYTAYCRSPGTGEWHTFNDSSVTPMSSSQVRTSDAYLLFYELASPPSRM
DNA polymerase III PolC-type (Bacillus subtilis (strain 168)), sequence (P13267 whole entry, looked up): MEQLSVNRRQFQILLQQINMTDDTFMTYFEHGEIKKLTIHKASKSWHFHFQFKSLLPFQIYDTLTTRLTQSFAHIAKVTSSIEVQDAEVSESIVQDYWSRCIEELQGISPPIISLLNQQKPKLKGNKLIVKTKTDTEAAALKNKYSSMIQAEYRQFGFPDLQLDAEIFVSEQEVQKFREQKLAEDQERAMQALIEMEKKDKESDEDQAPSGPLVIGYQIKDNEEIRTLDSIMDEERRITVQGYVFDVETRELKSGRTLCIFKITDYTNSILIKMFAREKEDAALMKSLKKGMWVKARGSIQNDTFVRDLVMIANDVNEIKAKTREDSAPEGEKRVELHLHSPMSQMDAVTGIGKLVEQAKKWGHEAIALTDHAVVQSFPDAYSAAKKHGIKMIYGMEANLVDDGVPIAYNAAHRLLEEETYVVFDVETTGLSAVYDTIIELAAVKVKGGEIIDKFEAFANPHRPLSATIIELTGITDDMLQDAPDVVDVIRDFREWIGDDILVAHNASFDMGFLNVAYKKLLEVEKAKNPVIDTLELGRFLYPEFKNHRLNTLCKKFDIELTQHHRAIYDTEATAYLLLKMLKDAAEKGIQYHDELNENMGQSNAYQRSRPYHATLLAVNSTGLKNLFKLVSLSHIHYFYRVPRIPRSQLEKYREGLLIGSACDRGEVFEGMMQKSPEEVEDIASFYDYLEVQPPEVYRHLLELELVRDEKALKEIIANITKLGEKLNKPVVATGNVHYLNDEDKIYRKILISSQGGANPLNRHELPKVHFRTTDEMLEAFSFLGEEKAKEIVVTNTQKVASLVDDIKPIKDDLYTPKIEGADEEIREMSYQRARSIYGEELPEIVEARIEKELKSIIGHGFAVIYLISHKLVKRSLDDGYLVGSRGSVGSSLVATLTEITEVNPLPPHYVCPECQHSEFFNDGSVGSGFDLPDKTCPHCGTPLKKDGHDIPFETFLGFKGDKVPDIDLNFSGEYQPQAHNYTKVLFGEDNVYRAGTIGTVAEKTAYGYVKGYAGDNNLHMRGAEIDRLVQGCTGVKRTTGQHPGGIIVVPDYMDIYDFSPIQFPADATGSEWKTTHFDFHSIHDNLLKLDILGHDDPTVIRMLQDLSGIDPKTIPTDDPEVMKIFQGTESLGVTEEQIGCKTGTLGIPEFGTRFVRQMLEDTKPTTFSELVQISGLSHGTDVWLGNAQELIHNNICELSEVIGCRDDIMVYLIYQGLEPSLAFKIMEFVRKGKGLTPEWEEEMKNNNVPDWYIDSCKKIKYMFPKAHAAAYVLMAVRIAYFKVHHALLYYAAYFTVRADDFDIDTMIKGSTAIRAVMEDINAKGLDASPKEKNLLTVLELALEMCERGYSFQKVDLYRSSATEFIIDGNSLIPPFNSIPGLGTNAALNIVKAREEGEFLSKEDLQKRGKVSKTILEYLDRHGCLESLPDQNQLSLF
Beta-2 adrenergic receptor (Homo sapiens), sequence (P07550 whole entry, looked up): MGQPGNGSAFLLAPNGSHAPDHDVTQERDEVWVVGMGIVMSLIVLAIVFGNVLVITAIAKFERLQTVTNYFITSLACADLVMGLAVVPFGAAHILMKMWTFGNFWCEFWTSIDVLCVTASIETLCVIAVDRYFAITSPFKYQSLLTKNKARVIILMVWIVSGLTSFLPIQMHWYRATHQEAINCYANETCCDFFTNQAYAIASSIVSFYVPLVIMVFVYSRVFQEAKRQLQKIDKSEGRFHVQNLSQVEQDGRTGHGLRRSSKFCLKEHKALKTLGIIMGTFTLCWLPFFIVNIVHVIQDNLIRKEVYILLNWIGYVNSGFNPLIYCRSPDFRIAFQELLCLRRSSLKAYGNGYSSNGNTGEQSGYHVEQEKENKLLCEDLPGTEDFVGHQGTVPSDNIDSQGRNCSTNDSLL
Tumor susceptibility gene 101 protein (Homo sapiens), sequence (Q99816 whole entry, looked up, the tested form may be a part): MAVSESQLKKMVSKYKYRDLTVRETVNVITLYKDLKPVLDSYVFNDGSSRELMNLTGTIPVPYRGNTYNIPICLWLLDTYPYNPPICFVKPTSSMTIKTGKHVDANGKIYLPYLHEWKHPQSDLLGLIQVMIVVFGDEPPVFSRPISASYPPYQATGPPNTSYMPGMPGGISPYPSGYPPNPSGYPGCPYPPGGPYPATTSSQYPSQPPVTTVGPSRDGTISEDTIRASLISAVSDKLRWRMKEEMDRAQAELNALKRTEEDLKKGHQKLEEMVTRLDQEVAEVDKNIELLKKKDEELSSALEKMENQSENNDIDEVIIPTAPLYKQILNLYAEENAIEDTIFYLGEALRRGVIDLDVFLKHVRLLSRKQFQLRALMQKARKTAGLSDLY
ATP-dependent DNA helicase Q1 (Homo sapiens), sequence (P46063 whole entry, looked up): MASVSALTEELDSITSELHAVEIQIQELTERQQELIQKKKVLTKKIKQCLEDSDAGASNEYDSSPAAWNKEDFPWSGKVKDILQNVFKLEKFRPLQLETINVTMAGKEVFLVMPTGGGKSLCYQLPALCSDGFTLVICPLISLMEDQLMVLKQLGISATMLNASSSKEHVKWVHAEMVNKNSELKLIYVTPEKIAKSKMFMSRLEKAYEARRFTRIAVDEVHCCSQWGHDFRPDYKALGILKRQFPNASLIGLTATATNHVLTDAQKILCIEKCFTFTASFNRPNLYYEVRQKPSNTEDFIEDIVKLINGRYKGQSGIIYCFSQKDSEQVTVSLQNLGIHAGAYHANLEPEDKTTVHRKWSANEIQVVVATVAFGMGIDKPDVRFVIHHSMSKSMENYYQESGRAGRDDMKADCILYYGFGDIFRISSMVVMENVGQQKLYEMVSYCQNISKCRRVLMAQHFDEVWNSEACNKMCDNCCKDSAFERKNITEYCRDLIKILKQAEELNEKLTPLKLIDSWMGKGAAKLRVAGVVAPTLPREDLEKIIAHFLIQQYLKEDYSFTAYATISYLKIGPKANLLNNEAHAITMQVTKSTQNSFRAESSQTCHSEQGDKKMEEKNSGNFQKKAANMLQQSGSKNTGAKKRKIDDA
Ferritin light chain (Equus caballus), sequence (P02791 2-175 limits assumed): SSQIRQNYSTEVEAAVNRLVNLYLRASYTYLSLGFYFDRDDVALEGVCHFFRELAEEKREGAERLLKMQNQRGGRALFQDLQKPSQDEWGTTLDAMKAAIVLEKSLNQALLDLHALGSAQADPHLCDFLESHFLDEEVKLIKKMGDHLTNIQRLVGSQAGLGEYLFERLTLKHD

CN1CCC(c2c[nH]c3ccc(O)cc23)CC1
not listed: [14] | [15] | [16] | [17]
inactive: all other assays above

N[C@@]1(C(=O)O)CC[C@@H](C(=O)O)C1
not listed: [3] | [12] | [15] | [16] | [17]
inactive: all other assays above

C[N+]1(C)CCC(OC(=O)C(c2ccccc2)c2ccccc2)CC1
active: [14] 2.08 µM | [13] 9.28 µM
inactive: [1] | [2] | [7] | [8]

N[C@@H](CCl)C(=O)O
not listed: [6] | [17]
inactive: all other assays above

NC(CCCCCP(=O)(O)O)C(=O)O (configuration not stated)
not listed: [3] | [17]
inactive: all other assays above

C/C(O)=C(\C#N)C(=O)Nc1cc(Br)ccc1Br
not listed: [12] | [16] | [17]
inactive: all other assays above

N[C@@H](Cn1oc(=O)[nH]c1=O)C(=O)O
not listed: [6] | [7] | [17]
inactive: all other assays above

O=C1CC[C@@]2(O)C3Cc4ccc(O)c5c4C2(CCN3CC2CC2)[C@H]1O5 (some centres not stated)
not listed: [9] | [12] | [17]
inactive: all other assays above

N#CC(C#N)=Cc1cc(O)c(O)c(O)c1
inactive: [1] | [2] | [7] | [8] | [13]

Clc1cc(I)cc(Cl)c1NC1=NCCN1
not listed: [3] | [7] | [12] | [17]
inactive: all other assays above

COc1ccc2[nH]c3c(c2c1)CCNC3
not listed: [2]
inactive: all other assays above

COc1ccc(OC)c(C(O)C(C)N)c1 (configuration not stated)
not listed: [6] | [12] | [16] | [17]
inactive: all other assays above

CN1CC[C@@]2(C)c3cc(O)ccc3N(C)C12 (some centres not stated)
active: [13] 14.7 µM
not listed: [6] | [7] | [8] | [12] | [14] | [17]
inactive: all other assays above

CC(C)(C)c1o[nH]c(=O)c1CC(N)C(=O)O (configuration not stated)
not listed: [3] | [15] | [16] | [17]
inactive: all other assays above

Cc1o[nH]c(=O)c1CC(N)C(=O)O (configuration not stated)
not listed: [15] | [17]
inactive: all other assays above

Nc1ccc(CCN2CCN(c3cccc(C(F)(F)F)c3)CC2)cc1
not listed: [3] | [6] | [14] | [15] | [17]
inactive: all other assays above

C[Se]C[C@H](N)C(=O)O
not listed: [6] | [17]
inactive: all other assays above

CCCN(CCC)C1CCc2cccc(O)c2C1 (configuration not stated)
not listed: [3] | [6] | [12] | [15] | [16] | [17]
inactive: all other assays above

NC(N)=NOCC[C@H](N)C(=O)O
not listed: [3] | [15] | [16] | [17]
inactive: all other assays above

CC1OC1P(=O)(O)O (configuration not stated)
inactive: [1] | [2] | [8] | [14] | [13]

CCCN(CCC)C1Cc2cc(OC)c(OC)cc2C1
not listed: [6] | [12] | [17]
inactive: all other assays above

NNC(=O)c1ccc(O)cc1
not listed: [12] | [16] | [17]
inactive: all other assays above

C=CCN1CCC23c4c5ccc(O)c4O[C@H]2C(=O)CC[C@@]3(O)C1C5 (some centres not stated)
not listed: [15] | [17]
inactive: all other assays above

O=C1C=CC(=O)C=C1
not listed: [3] | [6] | [12] | [16] | [17]
inactive: all other assays above

CCCn1c(C)c(C(=O)c2ccc3ccccc3c2)c2ccccc21
not listed: [3] | [6] | [8] | [12] | [15] | [16] | [17]
inactive: all other assays above

C[N+]1(C)CCN(c2ccccc2)CC1
not listed: [3] | [6] | [12] | [15] | [16] | [17]
inactive: all other assays above

COC(=O)N1CCN(C(=O)Cc2ccc(Cl)c(Cl)c2)C(CN2CCCC2)C1 (configuration not stated)
not listed: [3] | [6] | [12] | [13] | [15] | [16] | [17]
inactive: all other assays above

CCN(CC)c1ncnc2c1ncn2[C@@H]1O[C@H](COP(=O)(O)OP(=O)(O)C(Br)(Br)P(=O)(O)O)[C@@H](O)[C@H]1O
inactive: [1] | [2] | [7] | [8] | [14] | [13]
